A selection: hits, their analogues and other compounds. The true share with any hit is near 3.5%.
MITF primary = human MITF inhibition, primary screen | O75030 | AlphaScreen MITF homodimerization, bead proximity signal | inhibition, % at 2.6 µM | 650,000 compounds, 0.91% hits | AID 1259374; in the data active = inhibition above about 50%;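 note: 0% = vehicle wells with protein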
Target sequence (O75030 whole entry, looked up): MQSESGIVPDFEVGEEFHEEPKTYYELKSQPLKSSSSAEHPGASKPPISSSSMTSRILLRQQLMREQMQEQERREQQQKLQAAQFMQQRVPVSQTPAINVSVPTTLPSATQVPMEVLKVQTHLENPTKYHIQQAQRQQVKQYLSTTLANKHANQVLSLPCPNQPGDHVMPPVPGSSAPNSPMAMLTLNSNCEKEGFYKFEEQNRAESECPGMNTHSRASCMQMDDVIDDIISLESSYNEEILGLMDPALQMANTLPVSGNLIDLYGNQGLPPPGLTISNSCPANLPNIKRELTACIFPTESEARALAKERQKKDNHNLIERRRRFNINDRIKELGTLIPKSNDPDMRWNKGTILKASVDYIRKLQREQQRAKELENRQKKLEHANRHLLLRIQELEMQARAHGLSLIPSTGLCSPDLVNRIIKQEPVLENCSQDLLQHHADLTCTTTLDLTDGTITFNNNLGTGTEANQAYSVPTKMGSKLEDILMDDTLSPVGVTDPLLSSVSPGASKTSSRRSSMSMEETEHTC
GPR151 activ = activates the human receptor GPR151. PathHunter beta-arrestin GPR151 cells, luminescence. activation, % at 11.2 µM. 650,000 compounds, 1% hits. AID 1508602; in the data active = activation above about 4.9%;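 note: 0% = median of compound wells and 100% = cells with positive control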
TEAD-YAP block = TEAD-YAP interaction inhibition; HEK-TIYL cells, TEAD-Gal4/YAP UAS-luciferase luminescence; inhibition, % at 9.12 µM; 640,000 compounds, 1.4% hits; in the data active = inhibition above about 32%;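 note: 0% = median of test compound wells and 100% = reference inhibitor wells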
FBW7 activator = activators of human E3 ligase FBW7; 650,000 compounds, 0.13% hits; normalized activity (activation), % at 26.1 µM; AlphaScreen FBW7–phospho-cyclin E peptide binding, activator screen; Q969H0; in the data active = normalized activity above about 1.9%;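 note: purified mutant Fbw7 with reduced substrate affinity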
* hit, by the source's call.

SMILES	MITF primary	GPR151 activ	TEAD-YAP block	FBW7 activator
Cc1ccc(NC(=O)C(C)Sc2nc(=O)cc(N)n2CCc2ccccc2)cc1 (configuration not stated)	-5	1	3	0
CC1(C)OCC(Cn2cncn2)O1 (configuration not stated)	12	0	9	0
CCCNc1nc(-c2cccc(N)c2)nc2c1ncn2-c1ccsc1	19	0	53*	0
COc1cccc(Cn2c(NCCO)nc3c2c(=O)n(C)c(=O)n3C)c1	10	0	39*	0
COc1cccc(CNC(=O)Nc2ccc(-c3cn[nH]c3)cc2N(C)CCO)c1	40	-1	54*	0
OCC1CCCN1c1nc(NC2CC2)c2ncn(-c3ccsc3)c2n1 (configuration not stated)	4	2	1	0
Cc1csc(NC(=O)CSc2ccc(C(C)(C)C)cc2)n1	-4	1	-2	0
COc1ccccc1CN1CCN(C(=O)c2cccc(F)c2)CC1	49	0	4	0
O=C(c1ccc2c(c1)C(=O)N(c1ccccn1)C2=O)N1CCN(c2ccccc2Cl)CC1	15	-1	-7	1
CC(C)c1ccc2oc(-c3ccc(Cl)c(N)c3)nc2c1	2	-6	83*	0
Cc1ccc(CNC(=O)CCC(=O)Nc2ccc(C)cc2C)cc1	6	3	8	0
Cc1cc(O)cc2c1C(=O)/C(=C/c1cccnc1)O2	-4	-6	61*	0
Clc1ccc(-c2cn3c4ccccc4n(CCN4CCCCC4)c3n2)cc1	-28	0	4	5.0*
CCOc1ccc(NC(=O)C2=C(C)NC(=O)NC2c2ccc(Cl)cc2Cl)cc1 (configuration not stated)	-6	0	40*	0
CCOc1ccccc1-n1c(=S)sc2c(=O)n(-c3ccc(F)cc3)c(SCC(=O)c3ccccc3)nc21	0	0	-4	0
CC[n+]1c(/C=C2\Sc3ccccc3N2C)ccc2ccc(C)cc21	1	0	77*	0
O=C(COC(=O)CCc1nc2ccccc2c(=O)[nH]1)NC(=O)C1COc2ccccc2O1 (configuration not stated)	11	0	-5	0
O=C1OC(c2ccccc2Br)=N/C1=C\c1ccc(Br)cc1	3	0	-4	0
CC1C(=O)NN=C1C(=O)N/N=C\C=C\c1ccccc1 (configuration not stated)	11	0	-10	0
COc1ccc(C(NC(=O)C(C)C)c2ccc3cccnc3c2O)cc1 (configuration not stated)	51*	-1	75*	-2
O=C1OC(OC(=O)c2ccccc2)C(Nc2cccc(O)c2)=C1Cl (configuration not stated)	11	-1	2	2.4*
CCOC(=O)Cn1c(C(=O)OCC)cc2oc(C)cc21	1	-2	-1	0
O=C(O)C1C2CC=CC2c2cc(Br)cc3c2N1CC1CC=CC31 (configuration not stated)	-5	-1	0	5.5*
Cc1cc(C)c(C#N)c(SCc2nc3ccccc3[nH]2)n1	-2	0	-54	0
CCOC(=O)C1CCN(c2nc3ccc(CC)cc3s2)CC1	-5	-1	55*	1
SMILES	MITF primary	GPR151 activ	TEAD-YAP block	FBW7 activator
CN(Cc1ccccc1)c1ccnc2c(-c3cccc(CO)c3)cnn12	-18	0	76*	0
c1ccc(-n2cnc3c(NCCN4CCOCC4)nc(Nc4cccnc4)nc32)cc1	-1	1	34*	0
O=c1oc2cc(OCc3ccccc3Cl)ccc2c2ccccc12	4	1	-4	0
CC1=C(C(=O)NCc2ccccn2)C2(CCCCC2)OC1=O	14	-2	3	0
Cc1ccc2nc(NC(=O)c3ccco3)sc2c1	9	-8	78*	0
Oc1ccc(-c2cnn3c(N4CCOCC4)ccnc23)cc1	0	-1	98*	0
N#Cc1cc2c(cc1NC(=O)c1cc([N+](=O)[O-])ccc1N1CCOCC1)OCO2	15	-2	36*	0
COc1cccc(Cn2ccn(-c3cccc(Cl)c3)c(=O)c2=O)c1	-3	-2	53*	0
CN=c1scc(-c2ccccc2Br)n1/N=C/c1ccco1	22	-2	2	0
O=c1cc(CSc2ncnc3scc(-c4ccccc4)c23)nc2sccn12	8	4	0	0
CCN(CC)C(=O)CN(c1cc(Cl)ccc1Cl)S(C)(=O)=O	-2	0	4	0
CCOc1ccc(S(=O)(=O)Nc2ccccc2Br)c2cccnc12	7	1	-6	0
CC1Oc2nc3ccccc3cc2CN(Cc2ccc(F)cc2)C1=O (configuration not stated)	-1	-1	32*	0
O=C(Nc1nc2ccc(Br)cc2s1)c1ccccc1Cl	-1	1	-42	0
CC(NC(=O)c1ccc(CN(CCO)Cc2ccccc2)[nH]c1=O)c1cccs1 (configuration not stated)	1	1	13	0
Cc1cc(C(=O)N/N=C/c2ccc(O)c(O)c2O)c2ccccc2n1	82*	-2	17	-1
CCOC(=O)c1cc2cccc(NS(=O)(=O)c3ccc(C)cc3)c2[nH]1	5	0	39*	0
O=C(Nc1cccc(-n2cnnn2)c1)C1CCCN(Cc2cc3ccccc3o2)C1 (configuration not stated)	3	0	41*	0
Cc1ccc(-c2ncn(-c3ccc(Nc4cc(Nc5ccccc5C(N)=O)c(C)cn4)cc3)n2)cn1	-15	4	38*	0
COc1ccc(C2(C(=O)N3CCC(Nc4nc5c(c(=O)[nH]4)CCC5)CC3)CC2)cc1	-2	0	1	1.9*
Cc1cc(C=C2C(=O)NC(=S)NC2=O)c(C)n1-c1cccc(C(=O)O)c1	78*	2	-1	0
O=c1c2c(-c3ccccc3)csc2nc2c3ccccc3c(NCCO)nn12	9	1	2	0
Cc1cccc(/C=N\NC(=O)c2ccccc2Cl)c1O	-2	1	-61	0
Cc1ccc(C)c(NC(=O)c2oc(C)nc2C)c1	15	0	-3	0
O=C(NNC(=O)c1c(O)c2ccccc2[nH]c1=O)c1ccccc1F	13	0	3	0
SMILES	MITF primary	GPR151 activ	TEAD-YAP block	FBW7 activator
COc1ccccc1N1C(=O)CC(S/C(N)=N/N=C(\C)c2ccc(O)cc2)C1=O (configuration not stated)	82*	0	-7	0
CCOc1cc(/C=C(/C#N)C(=O)Nc2ccc(O)cc2)cc(Br)c1O	-9	-1	56*	0
CC(=O)Nc1ccc(N2CCOCC2)cc1	-5	1	-9	0
O=c1[nH]c(Br)nc2nc[nH]c12	2	-1	1	0
Cn1cccc1/C=C(\C(=O)c1ccccc1)N1C=CC=CC1=C(C#N)C#N	-5	0	61*	0
N#CC1=C(SCC(=O)Nc2ccccc2[N+](=O)[O-])NC(=O)CC1c1ccccc1F (configuration not stated)	28	1	34*	1
Clc1cccc(Nc2nc3nonc3nc2N2CCCCC2)c1	6	0	43*	0

Assay outcomes as filed in PubChem BioAssay.
